Most compounds without a hit are left out; they make up all but 1.6% or so of the library.
KCNQ2 pot: potentiators of rat KCNQ2 potassium channel. Potassium voltage-gated channel subfamily KQT member 2 (Rattus norvegicus), O88943. CHO-K1 KCNQ2, FluxOR thallium flux fluorescence; stronger effect = higher value. B-score at 10 µM. 0.54% of 310,000 active. AID 2239, 2010;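 active = fluorescence ratio B-score at least 3 SD of library B-scores, with initial fluorescence B-score within 3 of them, cut at about 5.3 in these data; same plate scores as AID 2156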;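 also: B-score of peak minus minimum over baseline fluorescence ratio after K+ and Tl+ stimulus; positive B-score means potentiation of KCNQ2 with more thallium influx and brighter signal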
KCNQ2 inh: rat KCNQ2 potassium channel inhibitors, primary screen, cell-based, CHO-K1, FluxOR thallium flux, B-score. Potassium voltage-gated channel subfamily KQT member 2 (Rattus norvegicus), O88943. 20 min; stronger effect = lower value. B-score at 10 µM. 1.1% of 310,000 active;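 active = fluorescence ratio B-score at most minus 3 library SDs, with starting brightness B-score within 2 library SDs, cut at about -5.5 in these data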
Kir21 conf inh: mouse Kir2.1 channel blockers, retest, confirmation, cell-based, FluxOR thallium flux, duplicate; shares compounds with KCNQ2 pot; 41% of 2,300 active; Kir2.1-expressing cells, FluxOR thallium flux fluorescence; stronger effect = lower value; Tl flux remaining, % of negative control (stronger effect = lower value), % at 10 µM;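 active = Primary-screen hit whose thallium flux fell at least 3 control SD below untreated wells in both duplicates, with normal baseline fluorescence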
Target sequence (P35561 whole entry, looked up): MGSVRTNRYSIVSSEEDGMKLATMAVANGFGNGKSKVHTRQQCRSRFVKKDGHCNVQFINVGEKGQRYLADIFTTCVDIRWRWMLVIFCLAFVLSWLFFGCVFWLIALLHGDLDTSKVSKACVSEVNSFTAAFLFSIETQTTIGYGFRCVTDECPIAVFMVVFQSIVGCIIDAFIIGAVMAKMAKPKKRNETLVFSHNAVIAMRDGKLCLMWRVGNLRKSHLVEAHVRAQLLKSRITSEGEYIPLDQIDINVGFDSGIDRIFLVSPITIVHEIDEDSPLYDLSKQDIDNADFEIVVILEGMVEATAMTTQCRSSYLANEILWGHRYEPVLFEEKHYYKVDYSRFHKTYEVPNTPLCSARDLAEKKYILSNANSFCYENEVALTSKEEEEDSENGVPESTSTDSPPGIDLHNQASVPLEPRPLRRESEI
HEK293 ctr: parental HEK293 activity in Kir2.1 inhibitor counter-screen; shares compounds with KCNQ2 pot; parental HEK293 cells, FluxOR thallium flux fluorescence; 0% = unstimulated blank wells; FluxOR signal as % of negative control (100 = no effect), % at 10 µM; 19% of 2,300 active; AID 2105;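 active = dye signal at least 3 control SD above or below untreated wells in both duplicates, raw fluorescence within 3, either direction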;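 also: percent is based on the flux ratio of peak minus minimum fluorescence over baseline F0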
CHO-K1 ctr: nonspecific thallium flux increase in parental CHO-K1, confirmation, counter-screen for KCNQ2 potentiator project, cell-based, FluxOR thallium flux, duplicate. parental CHO-K1 cells, FluxOR thallium flux fluorescence; zero = vehicle mean+3SD, 100% = vehicle-minus-blank window. activity increase over 3SD of controls, % at 10 µM. 43% of 1,200 active. shares compounds with KCNQ2 pot. AID 2282, 2010;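 active = signal rise of at least 3 SD above the untreated control mean, in both duplicate wells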;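 also: counter screen of KCNQ2 potentiator hits so any rise reflects channel-independent effects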
KCNQ1 pot spec: human KCNQ1 channel potentiation off-target, confirmation, selectivity assay for KCNQ2 potentiator project, cell-based, CHO, FluxOR thallium flux; shares compounds with KCNQ2 pot; CHO KCNQ1 stable, FluxOR thallium flux fluorescence; beyond 3SD, as % of vehicle-control signal; activation over 3SD threshold, % at 10 µM; 28% of 1,200 active; AID 2283, 2010;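 active = fluorescence ratio rise of at least 3 SD of vehicle wells above their mean, in both replicate wells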
KCNQ2 pot confirm: rat KCNQ2 channel potentiators, confirmation, cell-based, CHO, FluxOR thallium flux, duplicate | CHO-KCNQ2 cells, FluxOR thallium flux fluorescence | potentiation, less the hit threshold, % at 10 µM | shares compounds with KCNQ2 pot | 68% of 1,200 active;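 active = fluorescence ratio rising 3 SD or more over the vehicle control mean in both replicates, plus primary screen hit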;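 also: peak minus minimum thallium fluorescence divided by baseline after K/Tl stimulus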
Kir2-1 sel: mouse Kir2.1 channel activation off-target, confirmation, selectivity assay for KCNQ2 potentiator project, cell-based, HEK293, FluxOR thallium flux. shares compounds with KCNQ2 pot. HEK293 Kir2.1, FluxOR thallium flux fluorescence. activity over 3SD threshold, % at 10 µM. 2% of 1,200 active;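 active = fluorescence ratio rise of at least 3 SD above the vehicle-control mean, seen in both replicates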
KCNQ2 W236L pot: potentiators of retigabine-insensitive KCNQ2 W236L, mechanism study for KCNQ2 potentiator project, cell-based, rat KCNQ2 W236L, CHO, automated patch clamp; AID 2558, 2010; automated patch clamp current; current increase over 3SD of negative controls (%), stronger effect = higher value, % at 25 µM; shares compounds with KCNQ2 pot; 10% of 940 active;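 active = current increase at least 3 SD of the untreated controls above them in both duplicate recordings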
Hits are given with their value; – = inactive; · = not tested or not shown.

SMILES	KCNQ2 pot	KCNQ2 inh	Kir21 conf inh	HEK293 ctr	others
COC(=O)C1=NN(C(=O)c2ccc(Cl)cc2)C(O)(c2ccccc2)C1 (stereo not given)	7.2	–	–	424%	CHO-K1 ctr=–;KCNQ1 pot spec=95;KCNQ2 pot confirm=55;Kir2-1 sel=–;KCNQ2 W236L pot=–
O=C(COc1ccc2c(c1)OCO2)Nc1ccccc1F	·	–	·	·
CN(Cc1ccc(F)cc1)C(=O)c1sccc1-c1ccccc1	·	–	64.5%	–
Cc1ccc(C)c(N2CCN(C(=O)c3csc4ccccc34)CC2)c1	·	–	·	·
Cc1ccc(NCc2n[nH]c(=S)n2-c2ccccc2)c(C)c1	·	–	·	·
O=C1ON=C(c2ccccc2)/C1=C\c1ccco1	·	–	·	·
CCCCCCn1c(C(C)NC(=O)c2ccco2)nc2ccccc21 (stereo not given)	–	-6.2	54%	–
CC1Cc2ccccc2N1C(=S)NC(=O)C1(C)CC1(Cl)Cl (stereo not given)	7.2	–	–	272%	CHO-K1 ctr=–;KCNQ1 pot spec=–;KCNQ2 pot confirm=26;Kir2-1 sel=–;KCNQ2 W236L pot=–
O=C(CC1CCC1)Nc1cccc2c([N+](=O)[O-])cccc12	9.6	–	–	–	CHO-K1 ctr=–;KCNQ1 pot spec=56;KCNQ2 pot confirm=35;Kir2-1 sel=–;KCNQ2 W236L pot=–
Cc1cc(NC(=O)CCC(=O)N(CC(=O)NCC2CCCO2)c2cccc(F)c2)no1 (stereo not given)	·	–	·	·
CC1(C)Cc2c(cnn2-c2ccc(F)cc2)C(NC(=O)CN2CCCCC2=O)C1 (stereo not given)	·	–	·	·
COc1ccc(OC)c(NC(=O)CSc2nnc(CNC(=O)c3cccs3)o2)c1	–	–	·	·
CCOc1ccc(N=C2NC(=O)S/C2=C\c2ccc(N(C)C)cc2)cc1	–	–	·	·
CSc1nc2c(c(=O)[nH]1)C(c1ccc(Cl)cc1)CC(=O)N2 (stereo not given)	·	–	–	–
NS(=O)(=O)c1ccc(N=Nc2ccc(O)c3ncccc23)cc1	–	–	·	·
FC(F)(F)c1cccc(Cn2c3[n+](c4ccc(C(F)(F)F)cc42)CCCCC3)c1	·	–	·	·
CC1(CC(=O)N/N=C/c2cc3c(cc2Br)OCO3)OCCO1	–	–	·	·
Cc1ccc(NC(=O)C(OC(=O)c2cc(C)oc2C)c2ccccc2)cc1 (stereo not given)	·	–	·	·
COC1(OC)N=C(N)C2(C#N)C(c3ccc(F)cc3)C12C#N (stereo not given)	–	–	·	·
Cc1c(C)n(Cc2ccccc2)c2ccc(C(=O)OCCN(C)C)cc12	·	–	26%	–
CCN(Cc1ccccc1)C(=O)CCS(=O)(=O)c1ccc2c(c1)CCN2C(C)=O	–	–	·	·
CCc1cc2c(nc1CC)CCN(CC/C(C)=N/OC[C@H]1O[C@H](c3ccccc3)C=C[C@@H]1Oc1ccc(OC)cc1)C2	·	–	·	·
CS(=O)(=O)c1ccc(-c2nnc(NC(=O)c3ccco3)o2)cc1	–	–	·	·
COc1cc(C(=S)N2CCCCC2)ccc1OCC(=O)Nc1ccc(F)cc1	6	–	–	–	CHO-K1 ctr=142;KCNQ1 pot spec=27;KCNQ2 pot confirm=17;Kir2-1 sel=–;KCNQ2 W236L pot=–
CCC(=O)Nc1nc2ccccc2n1CCN1CCOCC1	·	–	·	·

Screens as filed in PubChem.
